# Measured values from the supplement of paper PMC4466140.
# Key:
# Experiment in all cases: SPOT peptide array binding signal intensity (averaged, normalized) (arbitrary units (background-subtracted, floor 0; scale differs between SH3 domains)); higher = stronger binding of the SH3 domain to the peptide
# AgAbp1 = target: AgAbp1
# Method: (§1)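 GST-tagged SH3 domains from S. cerevisiae (Sc), A. gossypii (Ag), C. albicans (Ca) and S. pombe (Sp) were incubated at 10 ug/ml overnight at 4 C on cellulose SPOT membranes carrying 292 synthetic 15-mer peptides mined from the S. cerevisiae proteome (cysteines replaced by serines). Binding was detected with anti-GST antibody, HRP secondary and chemiluminescence, quantified with Genespotter, and reported as normalized spot intensities averaged over biological replicates.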
# AgBbc1 = target: AgBbc1
# Method: as §1
# AgBem1-D1 = target: AgBem1-D1
# Method: as §1
# AgBzz1-D1 = target: AgBzz1-D1
# Method: as §1
# AgBzz1-D2 = target: AgBzz1-D2
# Method: as §1
# AgCyk3 = target: AgCyk3
# Method: as §1
# AgFus1 = target: AgFus1
# Method: as §1
# AgHof1 = target: AgHof1
# Method: as §1
# AgHse1 = target: AgHse1
# Method: as §1
# AgLsb1 = target: AgLsb1
# Method: as §1
# AgLsb4 = target: AgLsb4
# Method: as §1
# AgMyo5 = target: AgMyo5
# Method: as §1
# AgNbp2 = target: AgNbp2
# Method: as §1
# AgRvs167 = target: AgRvs167
# Method: as §1
# AgSho1 = target: AgSho1
# Method: as §1
# AgSla1-D1-D2 = target: AgSla1-D1-D2
# Method: as §1
# AgSla1-D3 = target: AgSla1-D3
# Method: as §1
# CaAbp1-D1 = target: CaAbp1-D1
# Method: as §1
# CaAbp1-D2 = target: CaAbp1-D2
# Method: as §1
# CaBbc1 = target: CaBbc1
# Method: as §1
# CaBem1-D1 = target: CaBem1-D1
# Method: as §1
# CaBzz1-D1 = target: CaBzz1-D1
# Method: as §1
# CaBzz1-D2 = target: CaBzz1-D2
# Method: as §1
# CaCyk3 = target: CaCyk3
# Method: as §1
# CaFus1 = target: CaFus1
# Method: as §1
# CaHof1 = target: CaHof1
# Method: as §1
# CaHse1 = target: CaHse1
# Method: as §1
# CaLsb1 = target: CaLsb1
# Method: as §1
# CaLsb4 = target: CaLsb4
# Method: as §1
# CaMyo5 = target: CaMyo5
# Method: as §1
# CaNbp2 = target: CaNbp2
# Method: as §1
# CaRvs167 = target: CaRvs167
# Method: as §1
# CaRvs167-3 = target: CaRvs167-3
# Method: as §1
# CaSho1 = target: CaSho1
# Method: as §1
# CaSla1-D1-D2 = target: CaSla1-D1-D2
# Method: as §1
# CaSla1-D3 = target: CaSla1-D3
# Method: as §1
# ScAbp1 = target: ScAbp1
# Method: as §1
# ScBbc1 = target: ScBbc1
# Method: as §1
# ScBem1-D1 = target: ScBem1-D1
# Method: as §1
# ScBzz1-D1 = target: ScBzz1-D1
# Method: as §1
# ScBzz1-D2 = target: ScBzz1-D2
# Method: as §1
# ScCyk3 = target: ScCyk3
# Method: as §1
# ScFus1 = target: ScFus1
# Method: as §1
# ScHof1 = target: ScHof1
# Method: as §1
# ScHse1 = target: ScHse1
# Method: as §1
# ScLsb1 = target: ScLsb1
# Method: as §1
# ScLsb2 = target: ScLsb2
# Method: as §1
# ScLsb3 = target: ScLsb3
# Method: as §1
# ScLsb4 = target: ScLsb4
# Method: as §1
# ScMyo3 = target: ScMyo3
# Method: as §1
# ScMyo5 = target: ScMyo5
# Method: as §1
# ScNbp2 = target: ScNbp2
# Method: as §1
# ScPex13 = target: ScPex13
# Method: as §1
# ScRvs167 = target: ScRvs167
# Method: as §1
# ScSho1 = target: ScSho1
# Method: as §1
# ScSla1-D1-D2 = target: ScSla1-D1-D2
# Method: as §1
# ScSla1-D3 = target: ScSla1-D3
# Method: as §1
# SpAbp1-D1 = target: SpAbp1-D1
# Method: as §1
# SpBbc1 = target: SpBbc1
# Method: as §1
# SpBzz1-D1 = target: SpBzz1-D1
# Method: as §1
# SpBzz1-D2 = target: SpBzz1-D2
# Method: as §1
# SpCyk3 = target: SpCyk3
# Method: as §1
# SpHof1 = target: SpHof1
# Method: as §1
# SpHof1-2 = target: SpHof1-2
# Method: as §1
# SpHof1-3 = target: SpHof1-3
# Method: as §1
# SpHse1 = target: SpHse1
# Method: as §1
# SpLsb1 = target: SpLsb1
# Method: as §1
# SpLsb4 = target: SpLsb4
# Method: as §1
# SpMyo1 = target: SpMyo1
# Method: as §1
# SpNbp2 = target: SpNbp2
# Method: as §1
# SpPex13 = target: SpPex13
# Method: as §1
# SpRvs167 = target: SpRvs167
# Method: as §1
# SpSla1-D1-D2 = target: SpSla1-D1-D2
# Method: as §1
# SpSla1-D3 = target: SpSla1-D3
# Method: as §1
binder,measurement,setting,value
LASNSPPVYPKRIRH,SPOT peptide array binding signal intensity,AgAbp1,45
same,SPOT peptide array binding signal intensity,AgBbc1,18.2
same,SPOT peptide array binding signal intensity,AgBem1-D1,≤ 0
same,SPOT peptide array binding signal intensity,AgBzz1-D1,59
same,SPOT peptide array binding signal intensity,AgBzz1-D2,6
same,SPOT peptide array binding signal intensity,AgCyk3,≤ 0
same,SPOT peptide array binding signal intensity,AgFus1,≤ 0
same,SPOT peptide array binding signal intensity,AgHof1,≤ 0
same,SPOT peptide array binding signal intensity,AgHse1,3.5
same,SPOT peptide array binding signal intensity,AgLsb1,2.5
same,SPOT peptide array binding signal intensity,AgLsb4,196
same,SPOT peptide array binding signal intensity,AgMyo5,≤ 0
same,SPOT peptide array binding signal intensity,AgNbp2,≤ 0
same,SPOT peptide array binding signal intensity,AgRvs167,4.17
same,SPOT peptide array binding signal intensity,AgSho1,≤ 0
same,SPOT peptide array binding signal intensity,AgSla1-D1-D2,2
same,SPOT peptide array binding signal intensity,AgSla1-D3,≤ 0
same,SPOT peptide array binding signal intensity,CaAbp1-D1,93
same,SPOT peptide array binding signal intensity,CaAbp1-D2,47.5
same,SPOT peptide array binding signal intensity,CaBbc1,400
same,SPOT peptide array binding signal intensity,CaBem1-D1,6
same,SPOT peptide array binding signal intensity,CaBzz1-D1,165
same,SPOT peptide array binding signal intensity,CaBzz1-D2,44.8
same,SPOT peptide array binding signal intensity,CaCyk3,≤ 0
same,SPOT peptide array binding signal intensity,CaFus1,≤ 0
same,SPOT peptide array binding signal intensity,CaHof1,0.25
same,SPOT peptide array binding signal intensity,CaHse1,≤ 0
same,SPOT peptide array binding signal intensity,CaLsb1,≤ 0
same,SPOT peptide array binding signal intensity,CaLsb4,771
same,SPOT peptide array binding signal intensity,CaMyo5,≤ 0
same,SPOT peptide array binding signal intensity,CaNbp2,≤ 0
same,SPOT peptide array binding signal intensity,CaRvs167,4.17
same,SPOT peptide array binding signal intensity,CaRvs167-3,2.25
same,SPOT peptide array binding signal intensity,CaSho1,3
same,SPOT peptide array binding signal intensity,CaSla1-D1-D2,56
same,SPOT peptide array binding signal intensity,CaSla1-D3,≤ 0
same,SPOT peptide array binding signal intensity,ScAbp1,39.5
same,SPOT peptide array binding signal intensity,ScBbc1,16.8
same,SPOT peptide array binding signal intensity,ScBem1-D1,≤ 0
same,SPOT peptide array binding signal intensity,ScBzz1-D1,≤ 0
same,SPOT peptide array binding signal intensity,ScBzz1-D2,19
same,SPOT peptide array binding signal intensity,ScCyk3,1
same,SPOT peptide array binding signal intensity,ScFus1,≤ 0
same,SPOT peptide array binding signal intensity,ScHof1,0.75
same,SPOT peptide array binding signal intensity,ScHse1,≤ 0
same,SPOT peptide array binding signal intensity,ScLsb1,46.5
same,SPOT peptide array binding signal intensity,ScLsb2,10
same,SPOT peptide array binding signal intensity,ScLsb3,1560
same,SPOT peptide array binding signal intensity,ScLsb4,45.5
same,SPOT peptide array binding signal intensity,ScMyo3,≤ 0
same,SPOT peptide array binding signal intensity,ScMyo5,≤ 0
same,SPOT peptide array binding signal intensity,ScNbp2,≤ 0
same,SPOT peptide array binding signal intensity,ScPex13,56.5
same,SPOT peptide array binding signal intensity,ScRvs167,7.67
same,SPOT peptide array binding signal intensity,ScSho1,27.5
same,SPOT peptide array binding signal intensity,ScSla1-D1-D2,11
same,SPOT peptide array binding signal intensity,ScSla1-D3,≤ 0
same,SPOT peptide array binding signal intensity,SpAbp1-D1,18.5
same,SPOT peptide array binding signal intensity,SpBbc1,≤ 0
same,SPOT peptide array binding signal intensity,SpBzz1-D1,248
same,SPOT peptide array binding signal intensity,SpBzz1-D2,≤ 0
same,SPOT peptide array binding signal intensity,SpCyk3,≤ 0
same,SPOT peptide array binding signal intensity,SpHof1,1.5
same,SPOT peptide array binding signal intensity,SpHof1-2,1
same,SPOT peptide array binding signal intensity,SpHof1-3,2.75
same,SPOT peptide array binding signal intensity,SpHse1,≤ 0
same,SPOT peptide array binding signal intensity,SpLsb1,257
same,SPOT peptide array binding signal intensity,SpLsb4,1810
same,SPOT peptide array binding signal intensity,SpMyo1,≤ 0
same,SPOT peptide array binding signal intensity,SpNbp2,0.5
same,SPOT peptide array binding signal intensity,SpPex13,≤ 0
same,SPOT peptide array binding signal intensity,SpRvs167,3.5
same,SPOT peptide array binding signal intensity,SpSla1-D1-D2,≤ 0
same,SPOT peptide array binding signal intensity,SpSla1-D3,≤ 0
